In PubChem BioAssay AID493005 (National Center for Advancing Translational Sciences (NCATS), 2010):
Screen size: about 340,000 compounds; fewer than 10 were called active. Calls come from the whole dose curve; as a rule, active = well fitted inhibition curve with a large enough effect in the main read-out, with a control signal flat (not every such curve was filed as active); inconclusive = small, poorly fitted or top-dose-only effect, or effect the other way, or a change in a side signal; inactive = no such curve, though single readings can be large or run the other way. These entries were drawn from the full list.

target: Tumor susceptibility gene 101 protein (Homo sapiens) (UniProt Q99816); test: qHTS Assay for Iinhibitors of HIV-1 Budding by Blocking the Interaction of PTAP/TSG101; details: Fluorescence polarization, FITC-PTAP peptide / Tsg101 binding; series mostly up to 115 µM
Source text: NIH Molecular Libraries Probe Production Network [MLPCN] NIH Chemical Genomics Center [NCGC] MLPCN Grant: 1 R03 MH087464-01A1 PI Name: Dr. Eric Freed, NCI NCGC Assay Overview: Stages of the HIV-1 replication cycle, specifically virus assembly and release, provide underexploited targets for the development of novel antiviral inhibitors. The late stages of HIV-1 replication are mediated by the Gag precursor protein, Pr55Gag. Expression of Pr55Gag is both necessary and sufficient for the production of virus-like particles from Gag-expressing cells. The Gag protein hijacks key host proteins involved in endocytic machinery of the host cell to promote endosomal processing and viral budding. The budding process requires a direct interaction between a […] (PTAP) motif in the p6 domain of Gag and the cellular endosomal sorting protein known as Tsg101. In this way, the Gag PTAP motif promotes the host cells to recruit viral particles to the plasma membrane where the new viral particles are released, effectively turning the host cells into viral factories. A fluorescence anisotropy assay has been developed to quantitatively measure the PTAP-Tsg101 interaction which can be used to screen for inhibitors of this interaction.
NCGC Assay Protocol Summary: Two uL of the Tsg101 binding domain in buffer (10 mM HEPES pH 7.5; 0.15 M NaCl, 0.01% Tween 20; 3 mM EDTA;0.1 mM TCEP) was dispensed into Greiner black MB 1536-well plates (final concentration 10 uM). Then, 23 nL of compounds or DMSO were delivered to each well using a pin tool. Finally, 2 uL of a FITC-labeled peptide containing the PTAP motif (1) in the same buffer was dispensed (50 nM final concentration) and the binding was allowed to proceed for 20 min. at r.t. Fluorescent polarization was determined using FITC excitation and polarized emission filters on a Perkin Elmer Viewlux. Keywords: Tsg101, PTAP, Gag, HIV, fluorescent polarization, MLSMR, MLPCN, NIH Roadmap, qHTS, NCGC

Tumor susceptibility gene 101 protein (Homo sapiens), sequence (Q99816 whole entry, looked up): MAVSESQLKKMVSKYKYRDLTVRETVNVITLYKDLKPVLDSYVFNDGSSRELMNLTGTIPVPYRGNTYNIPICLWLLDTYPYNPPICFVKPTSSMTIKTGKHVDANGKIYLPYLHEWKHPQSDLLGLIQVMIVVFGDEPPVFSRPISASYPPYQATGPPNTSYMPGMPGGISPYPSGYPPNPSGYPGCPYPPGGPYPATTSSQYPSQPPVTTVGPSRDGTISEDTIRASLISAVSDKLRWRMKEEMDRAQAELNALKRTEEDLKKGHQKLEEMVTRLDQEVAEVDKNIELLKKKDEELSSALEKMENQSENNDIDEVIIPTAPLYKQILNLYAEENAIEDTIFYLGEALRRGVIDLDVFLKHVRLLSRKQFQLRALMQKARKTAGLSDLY

outcome, inactive:
Nc1c(-c2cccc(Cl)c2)cnn1-c1cccc([N+](=O)[O-])c1
COc1ccc(CN2C(=O)CC(Cc3ccc(C)cc3)C2=O)cc1OC (centres undefined)
C/C(=N\N=C(N)N)c1ccc(Cl)cc1
CC(C)Oc1ccc(C2NC(=O)NC2=O)cc1 (centres undefined)
COC(=O)C1(S(=O)(=O)C2(C(=O)OC)CCCC2)CCCC1
C=CCOC(=O)C1=C(C)N=C2SCCC(=O)N2C1/C=C/c1ccccc1OC (centres undefined)
Cc1ccc(N(C(=O)CC2NC(=O)NC2=O)C2(C(=O)NC3CCCC3)CCCCC2)cc1 (centres undefined)
O=S(=O)(NCCS(=O)(=O)N1CCN(c2ccccc2)CC1)c1ccc(F)cc1
Fc1ccc(-n2c(Cc3ccccc3)nnc2SCc2nc(-c3ccc(Cl)cc3)no2)cc1
N/C(=N\OC(=O)CCc1ccccc1)c1ccc(Cl)cc1
O=C(CN1CCN(Cc2ccccc2)CC1)NC(c1ccccc1)c1ccccc1
O=C(O)c1[nH]c2ccccc2c1C(c1cccc(O)c1)c1c(C(=O)O)[nH]c2ccccc12
COCCCNCC(=O)Nc1sc(C)c(C)c1C(=O)OC
CCn1c(SCC(=O)NC2=NCCS2)nnc1C(C)NC(=O)c1ccccc1F (centres undefined)
Cc1ncc([N+](=O)[O-])n1CCOC(=O)c1ccc(Br)cc1
CC(C)(C)C(=O)Nc1cccc(-c2ccc[nH]2)n1
O=C(C/C(=N\NC(=O)c1ccccc1Br)C(F)(F)F)c1cccs1
COC(=O)[C@@]12CCCN1[C@H](c1ccc(-c3ccc(F)cc3)c(OC)c1)[C@H]1C(=O)N(C)C(=O)[C@H]12
C=C1c2c(Cl)ccc(O)c2C(O)=C2C(=O)[C@]3(O)C(O)=C(C(N)=O)C(=O)[C@@H](N(C)C)[C@@H]3[C@@H](O)C12 (some centres undefined)
Cc1ccc(C)c(OCCC(=O)OCC(=O)NC(=O)NCc2ccccc2)c1
COc1ccc(NC(=O)CSc2ccc(-c3ccco3)nn2)c(OC)c1
COC(=O)[C@]1(C)CCC[C@@]2(C)C3CC[C@]4(OC(C)=O)C[C@@]3(CCC21)CC4=NO (some centres undefined)
COc1ccc(C(=O)CCc2ccccc2O)c(OC)c1
Cc1ccc(CNC(=O)CCC(=O)N2CC(C)Sc3ccccc32)cc1 (centres undefined)
Cc1cc(C)cc(NC(=O)N2CCC(NC(=O)c3ccc(F)cc3)CC2)c1
Cc1ccc(CCCOC(=O)C[N+]2(C)CCCCC2)cc1
Cc1noc(C)c1S(=O)(=O)N1CCCC(C(=O)Nc2nccs2)C1 (centres undefined)
CCCCNC1(C#N)CCN(Cc2ccccc2)CC1
O=C(NNC(=S)NCCCN1CCOCC1)c1ccncc1
CCOc1cc(CN2CCCC(CO)(Cc3ccc(F)cc3F)C2)ccc1OC (centres undefined)
Cc1ccc2c(C)c(C(=O)N(C)CCC3CCCCO3)oc2c1C (centres undefined)
CN(C)C(=O)c1ccc2c(c1)C1C3CCC(C3)C1C(c1ccccc1)N2 (centres undefined)
O=C(CCC1CCCC1)N=C1SC2CS(=O)(=O)CC2N1Cc1ccccc1 (centres undefined)
Cc1ccc(CN(N=Nc2nonc2N)c2nonc2N)c(C)c1
Cc1ccc(C(=O)O)cc1N1C(=O)CCCC1=O
Cc1ccc(CN2CCN(c3ccccc3Cl)CC2)o1
CCCC(=O)Nc1nnc(CC(=O)OCC)s1
COc1ccc(CCNCc2c(-c3ccccc3)n(C)c3ccccc23)cc1
COc1ccc(F)cc1S(=O)(=O)N1CCCCC1
O=[N+]([O-])c1ccc(C=Nc2ccc(Cl)cc2Cl)s1
CCOC(=O)c1nnn(-c2nonc2-n2cccc2)c1CN1CCC(C(=O)OCC)CC1
C=CCc1cccc2cc(C(=O)Nc3ccc(NC(C)=O)cc3)c(=O)oc12
CCOC(=O)[C@@H]1[C@H]2COc3cc(OC)ccc3[C@H]2N2C(=O)N(c3ccc(F)cc3)C(=O)[C@]12C
O=C(Cc1ccccc1)Nc1c(Cl)ccc2nsnc12
CC(=O)c1ccc(NC(=O)C2CC(=O)Nc3nc4ccccc4n32)cc1 (centres undefined)
CCOc1ccc(NC(=O)C/C(C)=N/NC(=O)Cc2cccs2)cc1
CN(CC(=O)NCCN1CCOCC1)S(=O)(=O)c1ccc(F)cc1
C/C(=N\NC(=O)CCn1nc(C)cc1C)C(C)(C)C
O=C(Cc1ccc(NC(=O)C2CCCN(C(=O)CCc3ccccc3)C2)cc1)Nc1ccc(C(=O)N2CCOCC2)cc1 (centres undefined)
COc1ccc(-c2nc3c(s2)CCc2onc(-c4ccc(OC)cc4)c2-3)cc1
CC(=O)Nc1ccc(S(=O)(=O)N(CCc2ccccc2)CC(=O)N/N=C/c2ccc(C(=O)O)cc2)cc1
COc1cc(Cl)ccc1OCc1cc(C(=O)N(C)CCc2c(C)n[nH]c2C)no1
CC(C)C[C@H](NC(=O)C1CC(=O)N(c2ccc3c(c2)OCCO3)C1)C(=O)NC1CCCC1 (some centres undefined)
COc1ccc(Cl)cc1NC(=O)CN(C)C(=O)CCCc1c[nH]c2ccccc12
CC(C)CC(CC(C)C)=NNC(=O)c1ccc(CSc2nncn2C)cc1
O=C(c1cc(-c2ccco2)nc2ccccc12)N(Cc1nnc(-c2ccc(Cl)cc2)o1)C1CC1
CN(CC(=O)Nc1ccc(Cl)c(C(F)(F)F)c1)C(=O)CCC(=O)c1ccccc1
Cn1ncc(N2CCN(S(=O)(=O)c3ccc(Br)cc3)CC2)c(Cl)c1=O
CC(C)OP(=O)(OC(C)C)C(Nc1ccccc1)c1cccc([N+](=O)[O-])c1 (centres undefined)
CC(=O)N(c1ccc2oc(=O)sc2c1)S(=O)(=O)c1ccc(C)cc1
Clc1ccc(C[n+]2cc(-c3ccc(Cl)cc3)n3c2CCC3)cc1
COC(=O)[C@@H]1C[C@@]2(O)[C@@H](O)[C@@H](O)[C@@H](O)C[C@H]2N1Cc1ccc(C)s1
COc1ccccc1NS(=O)(=O)c1ccc(C)c(C(=O)NNC(=O)c2csc(N3CCOCC3)n2)c1
CC(=O)OC1CCC2C3CCC4=C(CC(F)C(=O)C4)C3CCC12C (centres undefined)
Cc1ccc(S(=O)(=O)N2CCCC2C(=O)NCc2ccco2)cc1 (centres undefined)
CS(=O)(=O)N1CCCC(C(=O)N2CCOCC2)C1 (centres undefined)
CCCN1C(=O)C(NC(C)=O)c2cc(OC)ccc21 (centres undefined)
O=C(NC1CCCC1)C(c1ccc(N2CCOCC2)cc1)N(C(=O)c1ccco1)c1ccccc1F (centres undefined)
O=C(Nc1ccccc1-c1nnn(CC(=O)N2CCCc3ccccc32)n1)c1cccc(Cl)c1
CC(C)C(O)C1CCN(Cc2nc(Cc3ccccc3Cl)no2)CC1 (centres undefined)
O=C(Nc1ccc2c(c1)nc1n2CCCCC1)c1cc(S(=O)(=O)N2CCOCC2)ccc1Cl
C=CCn1c(COc2ccc(F)cc2)nnc1SCC(=O)Nc1cccc(S(N)(=O)=O)c1
CCc1c(O)nc(SCC(=O)Nc2ccccc2)n(C(C)CC)c1=O (centres undefined)
COc1cc(OC)cc(C(=O)NNC(=O)Cc2cccs2)c1
Cc1cc(C)cc(-c2nnc(SCC(=O)NC3CC3)o2)c1
CCc1cccc(C)c1NC(=S)N(CCCN1CCN(C)CC1)Cc1cccs1
COc1cccc(NC(=O)Cn2c3ccc(F)cc3c3nc4n(c(=O)c32)CCS4)c1
O=S(=O)(NN=C1CCCCCCC1)c1ccc(Br)cc1
Cn1c2ccccc2n2c(=O)c(=O)n(CC(=O)c3ccc(F)cc3)nc12
CCOc1ccc(NC(=O)COc2ccc(C(=O)N3CCC(C(N)=O)CC3)cc2OC)cc1
CC(NS(=O)(=O)c1ccccc1)c1n[nH]c(=S)n1-c1ccccc1 (centres undefined)
O=C(O)C1CCCCC1C(=O)N1CCN(S(=O)(=O)c2ccc(F)cc2)CC1 (centres undefined)
COc1ccc(OCc2n[nH]c(=S)n2N)cc1
Cc1ccccc1-n1cc(CNC(=O)CC2C(=O)NCCN2C/C=C/c2ccccc2)cn1 (centres undefined)
CN1CCCN(C(=O)C2CCCCC2)CC1
CCc1nc(SCC(=O)Nc2ccccc2OC)n[nH]1
CC(=O)N(CN1C(=O)C2CC=CCC2C1=O)c1cccc(Cl)c1 (centres undefined)
O=C(O)CCN(Cc1ccccc1)S(=O)(=O)c1c(Cl)cccc1Cl
CSc1nc2nc(-c3cccc(C(F)(F)F)c3)ccn2n1
CC(=O)n1cc([C@@H]2C=C(C(=O)N3CCN(Cc4ccc5c(c4)OCO5)CC3)O[C@H](OCc3ccc(CO)cc3)C2)c2ccccc21
CC(=O)N1CCOc2ccc(S(=O)(=O)N3CCC(C(=O)Nc4ccccc4F)CC3)cc21
COc1ccc(Cl)cc1NS(=O)(=O)c1cccc(C(=O)NCC2CCCO2)c1 (centres undefined)
CC1=C2C(=O)OC(c3ccoc3)C2(C)CCC1 (centres undefined)
C/C(=N\N1CCN(Cc2ccc(C)cc2)CC1)c1ccco1
O=C1CCC(=O)N1CCOP1(=O)COc2ccccc2OC1
O=C1c2ccccc2NC(c2ccccc2O)N1NS(=O)(=O)c1ccccc1 (centres undefined)
COc1cccc(C(=O)Nc2cc3c(cc2Br)OCCCO3)c1
COc1ccccc1C(=O)Nc1ccnn1C1CCN(C(=O)C(C)(C)C)CC1
O=C(CCSc1ccccc1)NCCSc1ccccn1
CCCCC(=O)NC(c1ccc(OC)c(OC)c1)c1ccc2cccnc2c1O (centres undefined)
CN(C)CCNC(=O)c1ccc(Cl)c2cc3ccccc3nc12
CCCCN(C(=O)CSCC(=O)Nc1ccc(OC)cc1)c1c(N)n(CCC)c(=O)[nH]c1=O
C=CCN1C(=O)C(Cc2ccc(OCC)cc2)SC1=Nc1ccc(C(=O)O)cc1 (centres undefined)
O=C(O)CN(Cc1ccco1)S(=O)(=O)c1ccc(F)cc1
